This is a sample that favours compounds with a hit; in the whole collection about 3.8% have one here.
HepG2 viability = qHTS for Inhibitors of TGF-b: Cytotox Counterscreen; Potency, µM (titrated, usually from 46.1 µM), hits mostly cytotoxic; actives 0.76% (n = 410,000); HepG2 CAGA-GFP viability, ATP luminescence, 18 h
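CellTiter-Glo luminescence gave cytotoxicity after 18 hours at 37 degrees C. The cells were HepG2 CAGA-GFP in 1% FBS DMEM, stimulated with 500 pg/mL TGF-beta after compound addition. %Activity was normalised to no-cell wells (complete cell-killing) and DMSO (no toxicity), and curves were fitted and classified.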
S2 tox = Viability Counterscreen for Primary qHTS for Inhibitors of ATXN expression; S2 cells (HEK-293 line with an ATXN2-luciferase reporter) viability, CellTiter-Fluor protease fluorescence, 24 h; Potency, µM (doses to about 56.7 µM), most hits filed as cytotoxic; actives 0.49% (n = 400,000); note: nearly all actives have a fitted effect of over 40% in size
HT1080NT lethal = qHTS for induction of synthetic lethality in tumor cells producing 2HG: qHTS for the HT-1080-NT fibrosarcoma cell line | HT-1080-NT fibrosarcoma viability, CellTiter-Glo ATP luminescence, 48 h | Potency, µM (titrated, usually from 46.1 µM), hits mostly cytotoxic | actives 1.6% (n = 360,000);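 note: NT is the 2HG producing partner of a matched IDH1 knockdown line; nearly all actives have a fitted effect of over 55% in size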
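Toxicity toward the 2HG-producing NT line was scored as %Activity, normalised to DMSO and no-cell wells, from CellTiter-Glo luminescence after 48 hours' treatment.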
TGFb SMAD3 inh = qHTS for Inhibitors of TGF-b. HepG2 CAGA-GFP TGF-b/SMAD3 reporter, GFP fluorescence, 18 h; TGF-beta stimulated, 500 pg/mL final. Potency, µM (doses to about 46.1 µM), usual class: inhibitors. actives 1.2% (n = 410,000). AID 588855, 2011; note: nearly all actives have a fitted effect of over 65% in size
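Smad-responsive CAGA-GFP expression was quantified in HEPG2 cells exposed to compounds and 500 pg/mL final TGF-beta for 18 h at 37 degrees C; unstimulated wells defined full inhibition.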
ATXN2 expr inh = Primary qHTS for Inhibitors of ATXN expression. actives 0.72% (n = 360,000). Potency, µM (doses to about 57 µM), usual class: inhibitors. HEK-293 ATXN2-luciferase reporter, luminescence, 24 h; note: nearly all actives have a fitted effect of over 55% in size
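qHTS (up to 57 uM final) was run with 24 h compound exposure of reporter cells at 37 °C. Each well was multiplexed: SteadyGlo luminescence measured ATXN2-luciferase expression after a fluorogenic Gly-Phe-AFC viability readout (25 uM final).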
HT1080 IDH1KD tx = qHTS for induction of synthetic lethality in tumor cells producing 2HG: qHTS for the HT-1080-IDH1KD cell line; actives 2% (n = 360,000); Potency, µM (top dose mostly 46.1 µM), hits mostly cytotoxic; HT-1080 IDH1 knockdown viability, ATP luminescence, 48 h
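After a 2 h attachment period, IDH1KD HT-1080 cells took pin-transferred compound for 48 h at 37 °C; ATP-based luminescence after 10 min room-temperature reagent incubation reported viability.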
Hits are given with their value; 0 = inactive; ? = inconclusive; - = not tested or not shown; ! = repeats disagree; [ ] = remark or other dose. Calls come from the whole dose curve; as a rule, active = well fitted curve in the direction sought with a large enough effect; inconclusive = small, poorly fitted or top-dose-only effect, or another doubt; inactive = no such curve, though single readings can be large; an effect the other way counts as inactive or inconclusive.

SMILES	HepG2 viability	S2 tox	HT1080NT lethal	TGFb SMAD3 inh	ATXN2 expr inh	HT1080 IDH1KD tx
Cc1ccc(C)c(N2CCN(S(=O)(=O)c3ccc4[nH]c5c(c4c3)CCCCC5)CC2)c1	0	0	-	0	0	-
COc1ccc(C(=O)c2sc(Nc3ccccc3F)nc2N)cc1	0	?	0	0	-	0
Cc1cc(C)cc(OC(=O)CS(=O)c2ccc(C(F)(F)F)cc2[N+](=O)[O-])c1 (stereo unspecified)	0	0	21µM	?	0	23µM
CCC(=O)N1CCc2cc(OC)c(OC)cc2C1COc1ccc(C(=O)OC)cc1 (stereo unspecified)	0	0	0[9.24 µM]	0	0	?
CO[C@H]1[C@H](NC(=O)C(C)C)c2ccccc2C12CCN(Cc1c(C)nn(C)c1Cl)CC2	-	0	-	-	-	-
CC1=C(C(=O)Nc2ccccc2F)C(c2ccsc2)C2=C(CC(C)(C)CC2=O)N1 (stereo unspecified)	0	0	?	0	-	?
Cc1cc(-c2ccnc(-n3ncc(C(=O)N4CCCCC4c4cccnc4)c3C3CC3)n2)c(C)s1 (stereo unspecified)	-	0	-	-	-	-
Cc1ccc(C)c(-n2c3nc(=O)[nH]c(=O)c-3cc3cc([N+](=O)[O-])ccc32)c1	0	?	6.5µM	?	?	5.2µM
O=C1c2ccccc2C(=O)c2c(NCCCN(CCO)CCO)cccc21	0	-	21µM	?	0[11.3 µM]	?
Cc1ccc(NC(=O)c2cc(S(=O)(=O)NC3CCCCCC3)ccc2F)cc1F	13µM	?	-	?	0	-
O=c1c2cc(NC(=S)NCCCN3CCC(Cc4ccccc4)CC3)ccc2nc2n1CCCCC2	16µM	0	9.2µM	?	0[11.3 µM]	16µM
CC(C)C[C@H]1CN=C(Nc2ccccc2)N1CC1CCC(C(C)(C)C)CC1 (stereo partly specified)	0	22µM	0	?	?	?
CC(=O)Nc1ccccc1NC(=O)c1cc(C)ccc1C	0	0	0	0	0	0
CC(C)(C)OC(=O)NCc1ccc(CNC(=O)c2nc[nH]c2C(=O)N2CCN(C(=O)OC(C)(C)C)CC2)cc1	0	17.8µM	0	?	?	0
CSc1nc(C(=O)N2CCOc3ccc(CN4CCN(Cc5ccccn5)CC4)cc3C2)cs1	-	0	-	-	-	-
COC(=O)C1=CN(c2ccc3c(c2)OCO3)C(N)=C(C#N)C1c1ccc(-c2ccccc2)cc1 (stereo unspecified)	-	-	5.2µM	-	-	3.3µM
CCN(CC)C(=O)c1cccc(-c2csc(C(O)c3ccc(OC)cc3)n2)c1 (stereo unspecified)	0	0	0	0	?	?
COc1cc(C)c(CN2CCC3(CCC(CNC(=O)c4ccnn4C)O3)CC2)cc1C (stereo unspecified)	-	0	-	-	-	-
Cc1c(C(=O)NCC2(c3ccccc3)CCOCC2)cnn1-c1nccc(-c2ccco2)n1	-	0	-	-	-	-
CCc1ccc(NC(=O)C(CC)n2nnc(C(=O)OC)c2C(=O)OC)cc1 (stereo unspecified)	0	0	-	0	0	-
O=C(Nc1ccc2oc(-c3cccc(Cl)c3Cl)nc2c1)c1cccc(Br)c1	0	-	-	0	-	-
COc1ccc(/C=N/Nc2nccnc2Cl)c(OC)c1	0	0	0	0	0	0
CCN(Cc1ccccc1)c1ccc(N=Nc2nn(C)c(C)c2[N+](=O)[O-])cc1	0	?	0	0	0	0
O=C(Cc1ccc(-n2cccc2)cc1)NCc1ccccc1Cl	0	0	8.2µM	0	0	8.2µM
COc1ccc(Nc2ncnc3scc(-c4ccc(OC)cc4)c23)cc1	0	0	?	?	0	?
SMILES	HepG2 viability	S2 tox	HT1080NT lethal	TGFb SMAD3 inh	ATXN2 expr inh	HT1080 IDH1KD tx
CCOC(=O)c1c(C)oc2nc(C)nc(NCc3ccc(F)cc3)c12	0	0	-	0	0	-
CC(C)CNC(=S)N1CCN(c2nc(-c3ccc(Cl)cc3)cs2)CC1	0	?	?	?	15.8µM	?
COc1cccc(OCc2cc(C3Nc4ccccc4C(=O)N3c3ccccc3)ccc2OC)c1 (stereo unspecified)	0	-	-	0	-	-
COCCn1c(=O)c2c(nc3n2CCCN3CCc2ccc(OC)c(OC)c2)n(C)c1=O	0	0	0	0	0	0
O=C1C2C3C=CC(C3)C2C(=O)N1/N=C/c1cn(Cc2ccccc2)c2ccccc12 (stereo unspecified)	0	0	0	4.47µM	0	0
O=C(CC1Sc2ccccc2NC1=O)NNc1cc(Cl)ccc1Cl (stereo unspecified)	0	0	?	0	0	?
CCN(CC)C(=O)C1=C(C)N(Cc2ccc(C(C)(C)C)cc2)C(=O)C(CC(=O)NCCCCc2ccccc2)C1 (stereo unspecified)	0	-	?	14µM	?	?
N#CC1c2ccccc2-c2ccccc2N1C(=O)c1ccccc1 (stereo unspecified)	0	0	?	0	-	9.2µM
COc1cc(NC(=O)c2cc3c(s2)-c2ccccc2OC3)cc(OC)c1OC	0	?	-	?	?	-
N=C1SC(c2ccccc2)C(=O)N1c1ncc(Cc2ccccc2Cl)s1 (stereo unspecified)	0	-	0	?	18µM	0
CN(C)CCCNc1cc(C(C)(C)C)nc2c(-c3ccc(Cl)cc3)cnn12	0	-	18µM	22µM	?	12µM
Cc1cccc(C(=O)CC(=O)c2cc(Cl)ccc2O)c1	0	0	?	?	?	?
O=C1NC(O)CCN1[C@@H]1O[C@H](CO)[C@H](O)[C@H]1O (stereo partly specified)	-	-	-	-	0	-
Cc1ccccc1-c1nc(-c2ccccn2)no1	0	0	23.1µM	0	?	20.6µM
COC(=O)c1ccc(CN2CCC3(CCC(CNC(=O)c4ccccc4)O3)CC2)cc1 (stereo unspecified)	-	0	-	-	-	-
CCCOc1ccc2ccccc2c1/C=N/n1c(C)nnc1-n1nc(C)cc1C	0	?	?	?	0	4.11µM
CC(=O)Nc1cccc(-n2c(=O)n(C3CC3)c(=O)c3c(Nc4ccc(I)cc4F)n(C)c(=O)c(C)c32)c1	-	-	-	-	0	-
Cc1ccccc1NC(=O)Cn1nc(-c2ccccc2)nc(Cc2ccccc2)c1=O	0	-	-	0	-	-
Cc1ccc2oc(=O)c3cnn(CC(=O)N4CCN(c5ccc(F)cc5)CC4)c3c2c1	0	-	-	0	-	-
COc1ccc(NC(=O)CSc2nc(-c3cccc(C)c3)[nH]c2-c2ccccc2)cc1OC	0	?	-	11.2µM	?	-
CCOC(=O)C1=C(CN(CC)Cc2ccccc2)NC(=O)NC1c1ccc(OC(C)C)cc1 (stereo unspecified)	0	?	-	14µM	?	-
O=C(Nc1ccc(F)cc1C(F)(F)F)C1CCN(c2ncccn2)CC1	0	0	-	?	0	-
Nc1ccc2nc(-c3ccc(Cl)cc3)[nH]c2c1	13µM	-	23µM	?	?	21µM

Compound activity as filed in PubChem.
